Test [1] in a line: compounds altering viability of human ES cells (AID 493140).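 Further: cells exposed to compounds for four days before counting.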 The conditions noted are these: human embryonic stem cell survival screen; stronger effect = higher value.
Test [2] in a line: P. berghei load reduction in hepatocytes – cell-based, HepG2, luciferase luminescence, HepG2 viability, primary screen (AID 624349; in the data active means parasite load remaining mostly below about 12%, no sharp cut-off; inactive means mostly above about 10%;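 further: 100% = mean of DMSO negative control wells on the same plate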). To be noted: P. berghei liver stage in HepG2, luciferase luminescence, concentration not given here; parasite load remaining: stronger effect = lower value; viability: measured here: HepG2 viability without parasites.
Test [3] is described as follows: liver-stage malaria parasite load reduction – cell-based, known kinase inhibitor set, luminescence, hepatoma host viability (AID 624392).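 Further: infected cells incubated roughly two days before readout.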 The conditions noted are these: Plasmodium liver stage in hepatoma cells, luciferase luminescence, concentration not given here; liver cell % of control: measured here: host liver cell viability; parasite % of control: stronger effect = lower value.

The viability is a read-out of living cells in per cent, often relative to untreated cells.

Activity calls are given as the source filed them. Unless noted, how the calls were made is not given here.

Turning to `CC[C@H]1CN2CCc3cc(OC)c(OC)cc3[C@@H]2C[C@@H]1C[C@H]1NCCc2cc(O)c(OC)cc21`, the survival in test [1] is 0.333 (inactive). Moreover, in test [2], the parasite load remaining is 8.07% (inactive) and the viability was found to be 49.7%.

Consider `O=C1NC(=O)C(=Cc2ccc(-c3ccc(F)cc3O)o2)C(=O)N1`, for which, in test [3], the liver cell % of control was found to be 100% and the parasite % of control was 87.6% (inactive).

Regarding `CCC[C@@H]1C[C@@H](C(=O)N[C@H]([C@@H](C)O)[C@H]2O[C@H](SC)[C@H](O)[C@@H](O)C2O)N(C)C1` (some centres undefined), the survival in test [1] was 18.3 (inactive).

Consider `O=C1NC(=O)C(=Cc2ccc(-c3ccc(Cl)cc3)o2)C(=O)N1`, for which, in test [3], the liver cell % of control came out at 87% and the parasite % of control is 167% (inactive). As for `CC1O[C@@H](O[C@@H]2C=C3CCC4C(CC[C@]5(C)[C@@H](c6ccc(=O)oc6)CC[C@]45O)[C@@]3(C)CC2)C(O)[C@@H](O)[C@H]1O` (some centres undefined), the survival in test [1] was 2.83 (inactive). For the compound `NC(N)=NOCC[C@@H](N)C(=O)O`, the survival in test [1] was 14.8 (inactive). Further, in test [2], the parasite load remaining is 70.5% (inactive) and the viability turned out to be 75.6%. Turning to `CCN(CC)C(=O)N[C@@H]1CC2c3cccc4[nH]cc(c34)CC2N(C)C1` (some centres undefined), the survival in test [1] is 2.5 (inactive). On to `CC1CCC2(NC1)O[C@H]1C[C@H]3[C@@H]4CC=C5C[C@@H](O)CC[C@]5(C)[C@H]4CC[C@]3(C)[C@H]1[C@@H]2C` (some centres undefined), for which the survival in test [1] was 4.83 (inactive). Turning to `CNS(=O)(=O)c1ccc(-c2ccc(C=C3C(=O)NC(=O)NC3=O)o2)cc1`, in test [3], the liver cell % of control is 99.7% and the parasite % of control is 111% (inactive).

For `O=C1NC(=O)C(=Cc2ccc(-c3ccc(S(=O)(=O)N4CCOCC4)cc3)o2)C(=O)N1`, in test [3], the liver cell % of control was 98.4% and the parasite % of control is 98.3% (inactive). On to `NS(=O)(=O)c1ccc(-c2ccc(C=C3C(=O)NC(=O)NC3=O)o2)cc1`, for which, in test [3], the liver cell % of control is 104% and the parasite % of control is 97.7% (inactive). `CN1C2CCC1CC(O)C2` (centres undefined): in test [1], the survival was 7.58 (inactive). Also, in test [2], the parasite load remaining is 64% (inactive) and the viability was 69.9%. For the compound `CN1C2CC(=O)CC1C(O)C2` (centres undefined), the survival in test [1] is 4.08 (inactive).

Source of the values: PubChem BioAssay.
